For twelve molecules, activity, negative = inhibition and Potency results are on record in PubChem BioAssay (NCATS).

Structures are written as SMILES. Records with an inconclusive call do not appear. A number with no mark means an inactive call. Calls of active or inactive are those of the source. The call rests on the fitted dose curve; in most records, active means well fitted inhibition curve with a large enough effect; inconclusive means small, poorly fitted or top-dose-only effect; inactive means flat fitted curve, though single readings scatter.

Experiment [1] in a line: qHTS profiling for inhibitors of Plasmodium falciparum proliferation (AID 504749). Further: nearly all actives have a fitted effect of over 60% in size.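 On activity, negative = inhibition: 0% = DMSO vehicle and full inhibition = artemisinin control.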 To be noted: P. falciparum in erythrocytes, SYBR Green DNA, 72 h. The method, boiled down:
(§1)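 Infected RBCs, 0.3% parasitemia/2.5% Hct final; cpd 72 h, 37 C, 5% CO2; lysis buffer with saponin/triton/SYBR Green I, o/n RT dark; FI 485/535; norm. to artemisinin (0.29 uM) and DMSO.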
For orientation: Quantitative high-throughput screening tests each substance at several concentrations.

In experiment [2] the test system is 3D7. Described as above. To be noted: P. falciparum in erythrocytes, SYBR Green DNA, 72 h; series mostly up to 28.7 µM. The method, boiled down: as §1
For experiment [3], the system named is 7G8. The description is as above. To be noted: P. falciparum in erythrocytes, SYBR Green DNA, 72 h; series mostly up to 28.7 µM. In short, it runs like this: as §1
Experiment [4] concerns AA1029. The experiment is described as above. To be noted: P. falciparum in erythrocytes, SYBR Green DNA, 72 h; series mostly up to 28.7 µM. In short, it runs like this: as §1
Experiment [5] has as its system AS120. Described as above. The conditions noted are these: P. falciparum in erythrocytes, SYBR Green DNA, 72 h; series mostly up to 28.7 µM. In short, it runs like this: as §1
Experiment [6] deals with ATS189. The experiment is described as above. The conditions noted are these: P. falciparum in erythrocytes, SYBR Green DNA, 72 h; series mostly up to 28.7 µM. In short, it runs like this:
as §1

For experiment [7], the system named is ATS95. Described as above. The conditions noted are these: P. falciparum in erythrocytes, SYBR Green DNA, 72 h; series mostly up to 28.7 µM. In short, it runs like this: as §1
For experiment [8], the system named is C2A. The experiment is described as above. The conditions noted are these: P. falciparum in erythrocytes, SYBR Green DNA, 72 h; series mostly up to 28.7 µM. The method, boiled down:
as §1

Experiment [9] relates to CP185. The experiment is described as above. To be noted: P. falciparum in erythrocytes, SYBR Green DNA, 72 h; series mostly up to 28.7 µM. The method, boiled down: as §1
The test system of experiment [10] is CP191. The experiment is described as above. The conditions noted are these: P. falciparum in erythrocytes, SYBR Green DNA, 72 h; series mostly up to 28.7 µM. In short, it runs like this: as §1
Experiment [11] deals with CP192. Described as above. To be noted: P. falciparum in erythrocytes, SYBR Green DNA, 72 h; series mostly up to 28.7 µM. The method, boiled down: as §1
Experiment [12] has as its system CP194. The experiment is described as above. The conditions noted are these: P. falciparum in erythrocytes, SYBR Green DNA, 72 h; series mostly up to 28.7 µM. The method, boiled down:
as §1

Experiment [13] concerns CP201. Described as above. The conditions noted are these: P. falciparum in erythrocytes, SYBR Green DNA, 72 h; series mostly up to 28.7 µM. In short, it runs like this: as §1
Experiment [14] concerns CP203. The description is as above. The conditions noted are these: P. falciparum in erythrocytes, SYBR Green DNA, 72 h; series mostly up to 28.7 µM. In short, it runs like this: as §1
The subject of experiment [15] is CP211. The description is as above. The conditions noted are these: P. falciparum in erythrocytes, SYBR Green DNA, 72 h; series mostly up to 28.7 µM. In short, it runs like this:
as §1

Experiment [16] relates to CP215. The description is as above. To be noted: P. falciparum in erythrocytes, SYBR Green DNA, 72 h; series mostly up to 28.7 µM. In short, it runs like this:
as §1

Experiment [17] has as its system CP217. The experiment is described as above. The conditions noted are these: P. falciparum in erythrocytes, SYBR Green DNA, 72 h; series mostly up to 28.7 µM. In short, it runs like this: as §1
Experiment [18] has as its system CP237. The description is as above. To be noted: P. falciparum in erythrocytes, SYBR Green DNA, 72 h; series mostly up to 28.7 µM. The method, boiled down:
as §1

Experiment [19] deals with CP238. Described as above. The conditions noted are these: P. falciparum in erythrocytes, SYBR Green DNA, 72 h; series mostly up to 28.7 µM. In short, it runs like this:
as §1

[20] abbreviates: at 28.7 µM (top of the series), parasite line A.
[21] abbreviates: at 28.7 µM (top of the series), parasite line B.
The mark [22] stands for this setting: at 12.8 µM (top of the series), parasite line A.
The mark [23] stands for this setting: at 12.8 µM (top of the series), parasite line B.
Potency means the concentration at half of the fitted maximal effect.

On to `NC(N)=NCc1cccc(I)c1`, for which the activity, negative = inhibition in experiment [1] (setting [20]) was -25.5%; in experiment [1] (setting [21]) it was -23.4%. The Potency entry in experiment [2], in experiment [3], in experiment [4], in experiment [5], in [6] and in [7] was “inactive” throughout. Besides, the Potency entry in experiment [8], in experiment [9], in [10], in [11], in experiment [12] and in [13] was “inactive” in each case. For the same molecule, the Potency result in experiment [14], in experiment [15], in experiment [16], in experiment [17], in [18] and in experiment [19] was “inactive” throughout.
Turning to `CC1(COc2ccc(CC3SC(=O)NC3=O)cc2)CCCCC1` (stereo not given), the figures for the activity, negative = inhibition in experiment [1] (setting [20]) and in experiment [1] (setting [21]) were 11% and -0.436%, respectively. Also, the Potency result in experiment [2], in [3], in experiment [4], in experiment [5], in experiment [6] and in experiment [7] was “inactive” in each case. Also, the Potency result in experiment [8], in experiment [9], in [10], in experiment [11], in experiment [12] and in [13] was “inactive” each time. In addition, the Potency entry in experiment [14], in [15], in experiment [16], in [17], in [18] and in experiment [19] was “inactive” each time.
On to `O=C(c1ccc(F)cc1)C1CCN(CCn2c(=S)[nH]c3ccccc3c2=O)CC1`, for which the Potency is 5.01 µM (active) in experiment [1] (parasite line A); 10 µM (active) in experiment [1] (parasite line B); 11.2 µM (active) in [2]; 2.24 µM (active) in [3]; 4.47 µM (active) in experiment [4]; 2.82 µM (active) in experiment [5]. Besides, the Potency is 6.31 µM (active) in experiment [6]; 5.01 µM (active) in experiment [7]; 10 µM (active) in experiment [8]; 7.94 µM (active) in experiment [9]; 11.2 µM (active) in experiment [10]; 6.75 µM (active) in experiment [11]. Besides, the Potency in experiment [12] is 7.57 µM (active); in [13], 7.57 µM (active); in experiment [14] it was 6.01 µM (active); in [15], 6.01 µM (active); in experiment [16], 5.36 µM (active); in [17], 5.01 µM (active). Moreover, the Potency in [18] was 5.01 µM (active); in experiment [19], 7.94 µM (active).
As for `NC(=O)c1ccccc1O`, the figures for the activity, negative = inhibition in experiment [1] (setting [20]) and in experiment [1] (setting [21]) were 4.99% and 15.1%, respectively. The Potency entry in experiment [2], in [3], in [4], in experiment [5], in [6] and in experiment [7] was “inactive” each time. Also, the Potency result in experiment [8], in experiment [9], in experiment [10], in [11], in experiment [12] and in experiment [13] was “inactive” throughout. The Potency entry in experiment [14], in [15], in experiment [16], in experiment [17], in experiment [18] and in experiment [19] was “inactive” each time.
`O=C(NCCc1c[nH]c2ccccc12)c1cccnc1`: the activity, negative = inhibition in experiment [1] (setting [20]) is 0.138%; in [1] (setting [21]), 13.6%. Besides, the Potency entry in experiment [2], in experiment [3], in experiment [4], in experiment [5], in experiment [6] and in experiment [7] was “inactive” in each case. Further, the Potency result in [8], in experiment [9], in experiment [10], in experiment [11], in [12] and in experiment [13] was “inactive” in each case. Also, the Potency result in experiment [14], in experiment [15], in experiment [16], in experiment [17], in experiment [18] and in experiment [19] was “inactive” throughout.
As to `COc1cc(NS(=O)(=O)c2ccc(N)cc2)ncn1`, the figures for the activity, negative = inhibition in [1] (setting [22]) and in [1] (setting [23]) were 3.14% and 1.14%, respectively. Besides, the Potency result in experiment [2], in experiment [3], in [4], in experiment [5], in [6] and in experiment [7] was “inactive” each time. The Potency result in experiment [8], in [9], in [10], in [11], in experiment [12] and in experiment [13] was “inactive” each time. Besides, the Potency result in experiment [14], in experiment [15], in experiment [16], in experiment [17], in experiment [18] and in experiment [19] was “inactive” in each case.
As for `CCOc1ccccc1OCCN[C@H](C)Cc1ccc(OC)c(S(N)(=O)=O)c1`, the results for the activity, negative = inhibition in experiment [1] (setting [20]) and in experiment [1] (setting [21]) were 7.23% and 1.02%, respectively. The Potency result in [2], in experiment [3], in experiment [4], in experiment [5], in experiment [6] and in [7] was “inactive” in each case. For the same molecule, the Potency result in [8], in [9], in experiment [10], in [11], in [12] and in experiment [13] was “inactive” throughout. Besides, the Potency result in experiment [14], in experiment [15], in experiment [16], in experiment [17], in [18] and in experiment [19] was “inactive” in each case.
In the case of `Cc1c[nH]c2ccccc12`, the activity, negative = inhibition was -2.76% in [1] (setting [20]) and 2.47% in experiment [1] (setting [21]). Moreover, the Potency entry in [2], in experiment [3], in experiment [4], in experiment [5], in [6] and in [7] was “inactive” each time. Further, the Potency result in experiment [8], in experiment [9], in experiment [10], in experiment [11], in experiment [12] and in experiment [13] was “inactive” each time. Further, the Potency result in [14], in [15], in experiment [16], in experiment [17], in experiment [18] and in [19] was “inactive” each time.
Take `N=C(N)N1CCc2ccccc2C1`: the activity, negative = inhibition was 15.6% in [1] (setting [20]) and 0.433% in experiment [1] (setting [21]). The Potency entry in experiment [2], in [3], in experiment [4], in [5], in experiment [6] and in experiment [7] was “inactive” each time. For the same molecule, the Potency entry in experiment [8], in experiment [9], in experiment [10], in experiment [11], in experiment [12] and in experiment [13] was “inactive” each time. Further, the Potency result in experiment [14], in experiment [15], in experiment [16], in [17], in experiment [18] and in experiment [19] was “inactive” each time.
On to `CCN(CC)CCNC(=O)COc1ccc(OC)cc1`, for which the figures for the activity, negative = inhibition in experiment [1] (setting [20]) and in experiment [1] (setting [21]) were 19.5% and 3.1%, respectively. For the same molecule, the Potency entry in [2], in experiment [3], in experiment [4], in [5], in experiment [6] and in [7] was “inactive” each time. Further, the Potency entry in [8], in experiment [9], in experiment [10], in [11], in [12] and in experiment [13] was “inactive” throughout. The Potency result in experiment [14], in experiment [15], in [16], in [17], in [18] and in experiment [19] was “inactive” each time.
In the case of `NS(=O)(=O)c1ccc(Cl)c(S(N)(=O)=O)c1`, the activity, negative = inhibition in [1] (setting [20]) was 8.67%; in [1] (setting [21]), 14.1%. The Potency result in experiment [2], in experiment [3], in experiment [4], in experiment [5], in [6] and in experiment [7] was “inactive” throughout. For the same molecule, the Potency result in experiment [8], in [9], in experiment [10], in experiment [11], in [12] and in [13] was “inactive” throughout. The Potency result in [14], in experiment [15], in [16], in experiment [17], in experiment [18] and in [19] was “inactive” in each case.
With `c1ccc(CC2=NCCN2)cc1`, the values for the activity, negative = inhibition in experiment [1] (setting [22]) and in experiment [1] (setting [23]) were -1.06% and -2.59%, respectively. For the same molecule, the Potency result in [2], in experiment [3], in [4], in [5], in experiment [6] and in experiment [7] was “inactive” in each case. Also, the Potency result in experiment [8], in [9], in [10], in [11], in experiment [12] and in [13] was “inactive” throughout. Also, the Potency entry in experiment [14], in experiment [15], in experiment [16], in experiment [17], in [18] and in experiment [19] was “inactive” each time.
